# PfHsp90 set2 – inhibits growth of yeast expressing Plasmodium falciparum Hsp90 | inhibition, % at 9.4 µM | hit rate 0.32% among 310,000 | S. cerevisiae expressing PfHsp90, BacTiter-Glo ATP, 48 h; yeast lacking PDR1 and PDR3 efflux regulators;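 active means every replicate shows inhibition above about 80%, whatever the replicate mean, limit read from the data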;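 further: 0% = DMSO neutral controls and 100% = 20 µM radicicol positive controls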
# tim23-1 inh – inhibits growth of tim23-1 mutant yeast; S. cerevisiae tim23-1 growth, BacTiter-Glo luminescence, 24 h; inhibition, % at 20 µM; hit rate 1.3% among 330,000; AID 463212;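 active means growth inhibition of the mutant yeast at or above 50%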;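 further: temperature-sensitive mutant grown at 25 °C; plate controls were DMSO-treated mutant yeast for no effect and medium wells lacking yeast for full effect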
# tim10-1 inh – tim10-1 yeast growth inhibition. hit rate 2.2% among 330,000. AID 463190. inhibition, % at 20 µM. S. cerevisiae tim10-1 ts strain growth, BacTiter-Glo, 24 h;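 active means inhibition of at least 40%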;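 further: mutant grown at 25 °C; 0% = DMSO wells with yeast and 100% = wells holding no yeast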
# TIM10 inh – TIM10 yeast growth inhibition; hit rate 1.4% among 330,000; S. cerevisiae TIM10 strain growth, BacTiter-Glo luminescence, 24 h; AID 463195; inhibition, % at 10 µM;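 active means inhibition of 40% or more at the single tested concentration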;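 further: wild-type TIM10 isogenic control strain grown at permissive 25 °C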
# SKKanGAS inh – inhibitors of SKKanGAS S. pyogenes growth in kanamycin (SK-promoter or general growth effect). AID 1662. inhibition, % at 7.5 µM. BacTiter-Glo, 6 h. hit rate 1.3% among 300,000;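 active means mean replicate score, as percent of positive control median, at least 50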;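 further: strain carries kanamycin resistance gene driven by streptokinase promoter and grows in 40 µg/ml kanamycin; loss of luminescence reflects streptokinase promoter inhibition or plain growth inhibition; 0% = median of DMSO wells and 100% = positive control at its reference dose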
# NLRP3 yeast inh – NALP3 inhibition in yeast; hit rate 0.39% among 330,000; Yeast reconstituted NLRP3/ASC/caspase-1, beta-gal luminescence, 24 h; AID 2825; inhibition, % at 10 µM;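 active means inhibition of 50% or more; inactive means inhibition below 50%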;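 further: plate controls were induced DMSO wells for no effect and uninduced yeast grown without galactose for full effect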
# tim23-1 conf – tim23-1 yeast growth inhibition, confirmed; shares compounds with tim23-1 inh; hit rate 83% among 4,400; inhibition, % at 20 µM; S. cerevisiae tim23-1 growth, BacTiter-Glo luminescence, 24 h;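 active means inhibition above about 39% in either of two replicate wells at 20 µM, limit read from the data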;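 further: temperature-sensitive tim23-1 mutant grown at 25 °C; 0% = DMSO wells with yeast and 100% = medium wells without yeast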
# Starred values were filed as active, the others as inactive; · = not tested or not shown; ! = a repeat was not active. Most compounds without a hit are left out; they make up all but 4.6% or so of the library.
SMILES,PfHsp90 set2,tim23-1 inh,tim10-1 inh,TIM10 inh,SKKanGAS inh,NLRP3 yeast inh,tim23-1 conf
COc1ccc(C(=O)Nc2cc(C)nn2-c2ccc(F)cc2)cc1,7.1,13.1,-3.1,-0.6,-2.5,24.1,·
O=C(C(=O)c1cc(Br)ccc1O)c1cc(Br)ccc1O,22.8,·,·,·,·,·,·
COc1ccccc1C(=O)NCCC(=O)OCC(=O)Nc1ccc(S(N)(=O)=O)cc1,·,9.7,-1.0,3.6,·,-6.4,·
O=C(OCC(=O)N1CCc2ccccc21)c1ccc([N+](=O)[O-])o1,-6.2,69.7*,15.5,-46.6,·,10.0,73.2*
O=[N+]([O-])c1ccc2nc(Cl)nc(-c3ccccc3)c2c1,18.1,53.8*,31.2,39.7,1.7,8.8,48.2*
Cc1cc(N)n2nc(C)c(-c3ccc(Cl)cc3)c2n1,-7.1,62.9*,33.9,39.5,-6.5,19.9,71.8*
Cc1csc2c(N3CCN(C(=O)Nc4ccc(Cl)c(Cl)c4)CC3)ncnc12,5.9,66.6*,26.6,19.2,61.8*,30.9,49.7*
CCc1ccc(N2CC(C(=O)Nc3ccc(S(=O)(=O)N4CCOCC4)cc3)CC2=O)cc1 (stereo unspecified),·,-13.2,3.4,0.6,-8.8,13.8,·
c1ccc(CNc2nc(-c3ccccc3)nc3ccccc23)cc1,2.3,56.3*,33.2,21.0,-1.4,28.3,24.0
COc1cccc(CNc2ccc([N+](=O)[O-])cc2Cl)c1O,-30.0,58.1*,35.7,13.3,21.7,35.8,65.2*
COC(=O)CSc1nc2[nH]ncc2c(=O)[nH]1,-23.6,-3.1,8.1,-13.1,-9.6,8.3,·
CC(NC(=S)NC(=O)c1cccs1)c1ccccc1 (stereo unspecified),-21.4,52.4*,23.7,28.9,·,15.8,45.0*
O=S(=O)(c1ccc(NCc2ccccc2)cc1)N1CCOCC1,5.0,12.6,17.8,4.3,-7.3,12.5,·
CC1=CC(=NOC(=O)/C=C/c2ccccc2)C=C(C)C1=O,·,70.2*,37.3,29.2,8.3,-10.0,52.6*
c1ccc2c(-c3ccc(OCCN4CCCCC4)cc3)c(-c3ccsc3)sc2c1,32.4,62.9*,-6.4,28.5,·,31.8,65.0*
CC(C)CNC(=O)/C=C/C=C/CCCC/C=C/c1ccc2c(c1)OCO2,-1.4,9.0,6.2,7.1,·,26.4,·
CC(C)(C)C(=O)N1CCN(c2ncnc3scc(-c4ccccc4)c23)CC1,-19.6,51.2*,30.6,26.1,7.3,12.9,28.9
O=C(OCC(=O)N1CCCc2ccccc21)c1ccc(Br)o1,-7.6,4.2,20.9,-11.7,-1.2,-0.3,·
Cc1ccc(NC(=S)NC(=O)C2CCCC2)cc1C,10.3,54.5*,29.2,22.4,9.3,41.7,41.5*
COC(=O)c1ccccc1NC(=O)c1ccccc1OC,-18.5,51.2*,36.7,0.1,-3.2,34.8,32.0
O=C(Nc1nc2c(Cl)c(Cl)ccc2s1)C1CC1,-1.4,1.2,10.6,19.2,1.5,43.1,·
O=C(NCc1ccccn1)NC12CC3CC(CC(C3)C1)C2,·,14.2,19.4,5.6,3.3,-8.8,·
c1ccc(-c2sc3ccccc3c2-c2ccc(OCCN3CCCCC3)cc2)cc1,18.5,-10.0,2.5,-1.2,·,9.3,·
O=C(NCc1ccco1)C1CCCN(c2nnc(-n3cccc3)s2)C1 (stereo unspecified),4.3,-67.6,20.7,-98.8,0.0,-1.1,·
COC(=O)[C@@]1(C)[C@H]2C(=O)N(Cc3ccccc3)C(=O)[C@H]2[C@H]2CN(C)C(=NC3CCCCC3)N21,-5.4,13.4,-1.3,-12.5,·,·,·
SMILES,PfHsp90 set2,tim23-1 inh,tim10-1 inh,TIM10 inh,SKKanGAS inh,NLRP3 yeast inh,tim23-1 conf
OC[C@@H]1[C@@H](c2ccccc2)C(c2ccc(F)cc2)=NN1c1ccccc1,-56.1,56.4*,24.5,3.7,·,·,45.4*
Clc1ccc2oc(-c3ccccc3)nc2c1,0.6,13.8,0.8,7.1,0.1,-13.4,·
Cn1c(=NC(=O)c2ccccc2[N+](=O)[O-])sc2cccc(F)c21,-22.5,97.0*,2.2,-8.9,-5.2,13.6,-14.8
CCOC(=O)c1c(-c2ccccc2)oc2ccc(O)cc12,-31.3,59.4*,12.6,18.7,3.6,18.0,55.5*
O=C(NC(Cc1c[nH]c2ccccc12)C(=O)O)c1cccs1 (stereo unspecified),-14.4,5.6,-2.0,-15.0,-6.4,-18.1,·
Cc1cc(Cl)n2nc(C)c(-c3ccc(Cl)cc3)c2n1,2.4,25.1,34.8,13.5,·,6.0,·
Fc1ccccc1COc1ccc(-c2nnn(Cc3ccccc3F)n2)cc1,-7.4,14.8,19.2,9.0,13.6,3.9,·
COc1cccc(CN2CCNC(=O)C2CC(=O)NCCc2nc(C)c(C)s2)c1OC (stereo unspecified),3.6,8.6,17.1,0.3,-8.4,-0.2,·
COc1ccc(OC)c(NC(=O)Nc2ccc(Cl)cc2)c1,23.6,69.5*,33.6,27.7,6.1,33.4,66.7*
OC[C@@H]1[C@@H](c2ccc(Cl)cc2)C(c2ccc(F)cc2)=NN1c1ccccc1,-97.8,56.3*,33.6,16.9,·,·,35.9
Cc1ccc(S(=O)(=O)CCC(=O)OCC(=O)Nc2cc(S(=O)(=O)N3CCOCC3)ccc2C)cc1,·,-6.5,-19.9,-5.1,0.2,14.4,·
COc1ccc(/C=C/C2=Nc3ccccc3NC(C)(C)C2)cc1OC,8.5,50.8*,19.1,13.3,-8.7,-3.8,43.1*
Cn1cnnc1SCNC(=O)C(F)(F)F,-25.7,-1.6,-10.6,-12.7,-2.5,7.6,·
C=C1SC(Nc2c(C)cccc2C)=NC12CCCCC2,7.7,50.2*,26.3,30.1,7.0,11.4,44.2*
O=C(Nc1nc(-c2ccccc2)cs1)c1cccc([N+](=O)[O-])c1,·,-12.8,-3.5,-8.3,18.8,9.8,·
CCOCC(=O)Nc1nc2ccc(OCC)cc2s1,29.1,33.6,26.3,4.0,-6.9,-11.2,·
Cc1cc(C(=O)N/N=C\c2cc(C(C)(C)C)ccc2O)n[nH]1,18.1,56.0*,32.5,21.4,2.7,19.2,55.2*
CCOC(=O)C1CCN(S(=O)(=O)c2c(Cl)ccc3nonc23)CC1,-10.9,65.1*,25.3,20.9,-10.3,20.3,60.3*
Nc1nc(-c2cc(Cl)cc(Cl)c2OC(F)F)cs1,3.1,61.1*,13.8,26.0,-12.1,20.0,52.5*
CCc1ccc(NC(=O)c2ccc3nc(N)sc3c2)cc1,-35.4,54.4*,6.9,-19.1,14.6,27.6,30.8
Oc1ccccc1C1NN=C(c2ccccc2)S1 (stereo unspecified),7.5,58.3*,14.4,27.9,8.8,31.9,54.2*

# Source: PubChem BioAssay (several laboratories)
